# Measurements: paper PMC7862700, “An all-to-all approach to the identification of sequence-specific readers for epigenetic DNA modifications on cytosine”
# Assays:
# Test in all cases: DAPPL (digital affinity profiling via proximity ligation, sequencing); 10 mM Tris-HCl pH 7.5, 50 mM NaCl, 1 mM DTT, 4% glycerol, room temperature, 30 min; GST-TFs on glutathione beads, 16-mer random dsDNA library, 0.1% formaldehyde crosslink after washing; high values mean tight binding
# [1] = target: T1, FEV (Homo sapiens, UniProt Q99581 1-238); conditions: protein: recombinant; tags: N-terminal GST; dsDNA, one strand shown
# T1 sequence: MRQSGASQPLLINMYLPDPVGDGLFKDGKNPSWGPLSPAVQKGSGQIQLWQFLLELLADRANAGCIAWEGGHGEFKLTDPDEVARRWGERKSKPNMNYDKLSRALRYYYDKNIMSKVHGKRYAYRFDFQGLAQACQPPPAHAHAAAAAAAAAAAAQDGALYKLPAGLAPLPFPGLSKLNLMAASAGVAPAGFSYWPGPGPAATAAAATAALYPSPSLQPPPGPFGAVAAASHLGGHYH
# Outline: (§1)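 Sequencing on an Illumina NextSeq500 followed washing, crosslinking with 0.1% formaldehyde, proximity ligation (BsaI/T4 ligase, 1 h, 37 °C) and PCR amplification of pools that had been incubated for 30 min at room temperature with 200 nmole of a random double-stranded 16-mer DNA library in Tris/NaCl/DTT/glycerol buffer. Each pool held DNA-barcoded human transcription factors, expressed in yeast as GST fusions and captured on glutathione beads, plus a tag-only sample. Binding signal is a hexamer's read frequency for a factor divided by its frequency in the tag-only sample.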
# [2] = target: ETV5 (Homo sapiens, UniProt P41161 1-510); conditions: protein: recombinant; tags: N-terminal GST; dsDNA, one strand shown
# Outline: as §1
# [3] = target: HSF1 (Homo sapiens, UniProt Q00613 1-529); conditions: protein: recombinant; tags: N-terminal GST; chain copies: 3; dsDNA, one strand shown
# Outline: as §1
# [4] = target: T2, SPIC (Homo sapiens, UniProt Q8N5J4 1-248); conditions: protein: recombinant; tags: N-terminal GST; dsDNA, one strand shown
# T2 sequence: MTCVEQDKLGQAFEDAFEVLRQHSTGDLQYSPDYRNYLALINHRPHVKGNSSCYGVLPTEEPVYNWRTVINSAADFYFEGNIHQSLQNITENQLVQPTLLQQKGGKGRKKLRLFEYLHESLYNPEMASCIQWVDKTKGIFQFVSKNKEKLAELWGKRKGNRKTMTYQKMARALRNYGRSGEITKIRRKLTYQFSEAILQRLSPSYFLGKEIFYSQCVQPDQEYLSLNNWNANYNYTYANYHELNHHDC
# Outline: as §1
# [5] = target: ELF4 (Homo sapiens, UniProt Q99607 1-663); conditions: protein: recombinant; tags: N-terminal GST; dsDNA, one strand shown
# Outline: as §1
# [6] = target: T3, ELK4 (Homo sapiens, UniProt P28324-2 1-405); conditions: protein: recombinant; tags: N-terminal GST; dsDNA, one strand shown
# T3 sequence: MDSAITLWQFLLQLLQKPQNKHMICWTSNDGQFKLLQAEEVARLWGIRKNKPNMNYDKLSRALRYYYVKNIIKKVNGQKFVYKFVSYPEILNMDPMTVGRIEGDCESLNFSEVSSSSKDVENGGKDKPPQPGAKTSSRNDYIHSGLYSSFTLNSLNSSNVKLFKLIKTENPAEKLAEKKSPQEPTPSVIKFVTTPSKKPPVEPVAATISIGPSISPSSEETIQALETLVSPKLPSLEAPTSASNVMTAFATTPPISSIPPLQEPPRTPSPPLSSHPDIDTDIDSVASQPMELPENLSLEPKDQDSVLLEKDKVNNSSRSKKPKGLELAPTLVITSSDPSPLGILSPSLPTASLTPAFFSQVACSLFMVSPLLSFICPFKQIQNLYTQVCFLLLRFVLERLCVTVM
# Outline: as §1
# [7] = target: T4, ETV2 (Homo sapiens, UniProt O00321 1-342); conditions: protein: recombinant; tags: N-terminal GST; dsDNA, one strand shown
# T4 sequence: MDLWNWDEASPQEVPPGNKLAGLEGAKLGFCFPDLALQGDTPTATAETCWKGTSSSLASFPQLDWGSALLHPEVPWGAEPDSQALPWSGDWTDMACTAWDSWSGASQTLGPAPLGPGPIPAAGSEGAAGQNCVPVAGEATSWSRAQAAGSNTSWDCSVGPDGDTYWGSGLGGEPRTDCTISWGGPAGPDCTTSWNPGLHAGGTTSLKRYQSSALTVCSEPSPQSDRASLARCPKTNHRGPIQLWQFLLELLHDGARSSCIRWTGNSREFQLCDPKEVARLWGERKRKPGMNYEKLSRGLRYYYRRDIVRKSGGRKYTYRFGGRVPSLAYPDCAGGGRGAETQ
# Outline: as §1
# [8] = target: T5, ELF3 (Homo sapiens, UniProt P78545 1-371); conditions: protein: recombinant; tags: N-terminal GST; dsDNA, one strand shown
# T5 sequence: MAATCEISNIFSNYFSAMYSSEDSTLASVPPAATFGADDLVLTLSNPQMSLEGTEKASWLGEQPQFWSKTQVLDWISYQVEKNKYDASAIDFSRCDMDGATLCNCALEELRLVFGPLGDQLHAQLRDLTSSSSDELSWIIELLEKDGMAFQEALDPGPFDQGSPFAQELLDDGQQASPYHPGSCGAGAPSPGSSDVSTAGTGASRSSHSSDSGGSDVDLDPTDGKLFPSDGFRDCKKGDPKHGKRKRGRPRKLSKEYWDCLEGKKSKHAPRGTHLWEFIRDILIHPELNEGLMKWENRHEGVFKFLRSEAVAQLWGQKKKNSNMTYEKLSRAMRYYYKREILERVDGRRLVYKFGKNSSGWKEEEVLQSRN
# Outline: as §1
# [9] = target: CRX (Homo sapiens, UniProt O43186 1-299); conditions: protein: recombinant; tags: N-terminal GST; dsDNA, one strand shown
# Outline: as §1
# [10] = target: ETV1 (Homo sapiens, UniProt P50549 1-477); conditions: protein: recombinant; tags: N-terminal GST; dsDNA, one strand shown
# Outline: as §1
# [11] = target: T6, ERF (Homo sapiens, UniProt P50548 1-548); conditions: protein: recombinant; tags: N-terminal GST; dsDNA, one strand shown
# T6 sequence: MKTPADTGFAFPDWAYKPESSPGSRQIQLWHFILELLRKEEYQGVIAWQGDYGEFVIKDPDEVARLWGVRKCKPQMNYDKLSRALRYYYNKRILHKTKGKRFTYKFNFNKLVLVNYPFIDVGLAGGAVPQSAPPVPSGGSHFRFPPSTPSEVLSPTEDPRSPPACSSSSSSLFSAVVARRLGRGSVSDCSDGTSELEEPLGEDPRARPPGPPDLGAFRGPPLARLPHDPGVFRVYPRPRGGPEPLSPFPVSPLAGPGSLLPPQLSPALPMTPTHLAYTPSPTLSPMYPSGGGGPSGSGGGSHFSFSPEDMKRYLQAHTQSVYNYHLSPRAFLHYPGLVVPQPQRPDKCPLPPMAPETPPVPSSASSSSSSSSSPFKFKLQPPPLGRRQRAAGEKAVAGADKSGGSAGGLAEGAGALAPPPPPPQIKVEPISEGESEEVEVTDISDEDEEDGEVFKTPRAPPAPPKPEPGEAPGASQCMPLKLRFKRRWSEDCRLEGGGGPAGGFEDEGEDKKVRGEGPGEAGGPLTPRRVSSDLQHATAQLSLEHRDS
# Outline: as §1
# [12] = target: T7, ETV3L (Homo sapiens, UniProt Q6ZN32 1-361); conditions: protein: recombinant; tags: N-terminal GST; dsDNA, one strand shown
# T7 sequence: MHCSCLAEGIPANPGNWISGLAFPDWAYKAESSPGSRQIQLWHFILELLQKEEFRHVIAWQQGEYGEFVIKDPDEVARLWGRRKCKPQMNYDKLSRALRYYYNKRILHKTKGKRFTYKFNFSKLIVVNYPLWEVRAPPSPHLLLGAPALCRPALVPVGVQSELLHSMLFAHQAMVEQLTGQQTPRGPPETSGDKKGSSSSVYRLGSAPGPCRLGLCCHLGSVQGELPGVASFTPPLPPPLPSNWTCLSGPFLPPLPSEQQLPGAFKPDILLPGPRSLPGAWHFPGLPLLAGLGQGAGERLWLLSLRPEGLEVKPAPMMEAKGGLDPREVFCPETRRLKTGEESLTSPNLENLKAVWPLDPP
# Outline: as §1
# [13] = target: T8, ETS2 (Homo sapiens, UniProt P15036 1-469); conditions: protein: recombinant; tags: N-terminal GST; dsDNA, one strand shown
# T8 sequence: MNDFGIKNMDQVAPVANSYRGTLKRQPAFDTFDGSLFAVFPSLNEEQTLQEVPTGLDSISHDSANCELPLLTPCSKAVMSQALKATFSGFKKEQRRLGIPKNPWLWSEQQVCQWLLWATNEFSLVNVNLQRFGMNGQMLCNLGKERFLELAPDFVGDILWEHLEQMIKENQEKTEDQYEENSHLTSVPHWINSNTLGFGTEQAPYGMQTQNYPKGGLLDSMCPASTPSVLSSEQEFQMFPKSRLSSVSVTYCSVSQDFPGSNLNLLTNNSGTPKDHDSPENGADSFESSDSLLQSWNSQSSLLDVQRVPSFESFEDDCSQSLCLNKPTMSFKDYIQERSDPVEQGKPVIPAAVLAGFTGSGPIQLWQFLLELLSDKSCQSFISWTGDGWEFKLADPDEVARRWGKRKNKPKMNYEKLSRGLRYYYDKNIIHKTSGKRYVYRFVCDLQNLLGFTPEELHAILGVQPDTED
# Outline: as §1
# [14] = target: T9, SPDEF (Homo sapiens, UniProt O95238 1-335); conditions: protein: recombinant; tags: N-terminal GST; dsDNA, one strand shown
# T9 sequence: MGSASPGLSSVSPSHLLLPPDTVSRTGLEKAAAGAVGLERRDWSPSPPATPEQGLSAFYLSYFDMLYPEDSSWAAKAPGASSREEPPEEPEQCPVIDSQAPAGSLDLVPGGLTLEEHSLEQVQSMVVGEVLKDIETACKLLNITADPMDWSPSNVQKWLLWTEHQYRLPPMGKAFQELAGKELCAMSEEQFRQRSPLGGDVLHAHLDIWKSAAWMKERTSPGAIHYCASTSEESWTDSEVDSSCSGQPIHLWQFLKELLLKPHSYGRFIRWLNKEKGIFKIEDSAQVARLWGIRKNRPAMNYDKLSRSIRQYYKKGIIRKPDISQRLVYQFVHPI
# Outline: as §1
# [15] = target: T10, ETV7 (Homo sapiens, UniProt Q9Y603 1-341); conditions: protein: recombinant; tags: N-terminal GST; dsDNA, one strand shown
# T10 sequence: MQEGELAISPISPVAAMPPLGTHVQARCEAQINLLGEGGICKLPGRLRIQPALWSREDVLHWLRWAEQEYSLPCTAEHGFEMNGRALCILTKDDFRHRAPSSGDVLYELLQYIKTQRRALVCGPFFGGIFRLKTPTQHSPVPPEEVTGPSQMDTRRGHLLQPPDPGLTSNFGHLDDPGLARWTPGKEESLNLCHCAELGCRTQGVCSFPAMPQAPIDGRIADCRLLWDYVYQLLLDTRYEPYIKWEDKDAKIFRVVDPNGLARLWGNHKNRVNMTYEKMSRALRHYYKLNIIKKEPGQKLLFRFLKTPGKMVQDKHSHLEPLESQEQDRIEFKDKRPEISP
# Outline: as §1
# [16] = target: T11, ELF5 (Homo sapiens, UniProt Q9UKW6-2 1-255); conditions: protein: recombinant; tags: N-terminal GST; dsDNA, one strand shown
# T11 sequence: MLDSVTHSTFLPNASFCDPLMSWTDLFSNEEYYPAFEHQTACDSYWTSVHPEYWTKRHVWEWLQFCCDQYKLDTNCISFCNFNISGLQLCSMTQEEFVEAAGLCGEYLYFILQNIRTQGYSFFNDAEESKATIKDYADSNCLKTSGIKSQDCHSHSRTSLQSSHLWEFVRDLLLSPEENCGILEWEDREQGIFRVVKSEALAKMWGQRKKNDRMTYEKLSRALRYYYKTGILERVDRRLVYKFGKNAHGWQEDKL
# Outline: as §1
# [17] = target: T12, ETV3 (Homo sapiens, UniProt P41162-2 1-143); conditions: protein: recombinant; tags: N-terminal GST; dsDNA, one strand shown
# T12 sequence: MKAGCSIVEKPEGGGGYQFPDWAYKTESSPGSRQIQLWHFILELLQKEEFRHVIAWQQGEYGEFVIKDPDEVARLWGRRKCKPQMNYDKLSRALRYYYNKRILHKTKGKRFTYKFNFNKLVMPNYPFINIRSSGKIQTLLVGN
# Outline: as §1
# [18] = target: ETV6 (Homo sapiens, UniProt P41212 1-452); conditions: protein: recombinant; tags: N-terminal GST; dsDNA, one strand shown
# Outline: as §1
# Chain of CRX (O43186 whole entry): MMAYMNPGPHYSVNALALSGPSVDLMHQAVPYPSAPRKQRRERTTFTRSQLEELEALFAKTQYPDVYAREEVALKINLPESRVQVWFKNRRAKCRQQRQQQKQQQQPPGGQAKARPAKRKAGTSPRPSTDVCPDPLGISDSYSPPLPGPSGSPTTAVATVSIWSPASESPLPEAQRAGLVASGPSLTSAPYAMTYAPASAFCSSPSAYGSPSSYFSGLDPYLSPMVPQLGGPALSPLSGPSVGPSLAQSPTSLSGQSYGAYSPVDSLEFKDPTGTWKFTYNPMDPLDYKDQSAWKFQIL
# Chain of HSF1 (Q00613 whole entry): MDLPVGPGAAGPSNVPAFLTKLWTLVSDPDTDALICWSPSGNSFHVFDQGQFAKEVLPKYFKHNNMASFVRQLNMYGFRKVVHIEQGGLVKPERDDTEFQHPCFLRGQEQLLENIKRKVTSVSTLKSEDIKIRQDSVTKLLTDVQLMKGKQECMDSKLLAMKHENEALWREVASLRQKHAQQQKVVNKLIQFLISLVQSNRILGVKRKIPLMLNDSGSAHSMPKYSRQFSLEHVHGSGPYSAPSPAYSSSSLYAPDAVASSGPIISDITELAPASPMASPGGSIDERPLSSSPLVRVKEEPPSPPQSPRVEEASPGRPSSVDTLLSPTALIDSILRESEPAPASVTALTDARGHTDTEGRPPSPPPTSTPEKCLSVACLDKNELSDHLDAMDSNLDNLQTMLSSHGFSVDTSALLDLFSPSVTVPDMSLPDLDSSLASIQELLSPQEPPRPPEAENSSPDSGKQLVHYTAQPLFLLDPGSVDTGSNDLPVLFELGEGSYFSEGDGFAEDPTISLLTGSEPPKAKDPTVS
# Chain of ETV6 (P41212 whole entry): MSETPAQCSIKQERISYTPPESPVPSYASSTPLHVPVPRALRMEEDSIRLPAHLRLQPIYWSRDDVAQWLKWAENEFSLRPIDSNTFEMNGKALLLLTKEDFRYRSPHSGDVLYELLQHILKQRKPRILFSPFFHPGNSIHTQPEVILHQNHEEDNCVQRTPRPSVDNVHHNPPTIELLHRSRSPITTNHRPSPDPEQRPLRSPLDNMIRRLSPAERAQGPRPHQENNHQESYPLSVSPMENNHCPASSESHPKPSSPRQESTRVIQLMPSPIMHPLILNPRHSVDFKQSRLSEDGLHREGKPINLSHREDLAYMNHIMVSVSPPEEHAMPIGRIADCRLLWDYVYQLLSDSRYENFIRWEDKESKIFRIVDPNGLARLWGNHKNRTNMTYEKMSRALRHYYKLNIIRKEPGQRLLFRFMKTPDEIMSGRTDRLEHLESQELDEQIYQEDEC
# Chain of ETV5 (P41161 whole entry): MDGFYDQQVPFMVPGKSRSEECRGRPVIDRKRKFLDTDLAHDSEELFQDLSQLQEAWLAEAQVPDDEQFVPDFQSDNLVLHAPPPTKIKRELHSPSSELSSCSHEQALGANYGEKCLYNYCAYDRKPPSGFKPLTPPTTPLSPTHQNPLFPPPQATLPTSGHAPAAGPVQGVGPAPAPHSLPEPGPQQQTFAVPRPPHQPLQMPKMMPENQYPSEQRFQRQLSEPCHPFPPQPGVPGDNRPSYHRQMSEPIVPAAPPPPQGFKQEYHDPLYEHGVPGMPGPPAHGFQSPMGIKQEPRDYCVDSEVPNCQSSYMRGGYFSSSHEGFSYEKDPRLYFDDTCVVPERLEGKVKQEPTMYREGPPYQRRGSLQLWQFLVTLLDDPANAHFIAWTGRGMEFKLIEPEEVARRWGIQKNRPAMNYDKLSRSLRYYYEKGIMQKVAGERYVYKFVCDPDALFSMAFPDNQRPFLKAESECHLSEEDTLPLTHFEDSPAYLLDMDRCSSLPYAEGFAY
# Chain of ELF4 (Q99607 whole entry): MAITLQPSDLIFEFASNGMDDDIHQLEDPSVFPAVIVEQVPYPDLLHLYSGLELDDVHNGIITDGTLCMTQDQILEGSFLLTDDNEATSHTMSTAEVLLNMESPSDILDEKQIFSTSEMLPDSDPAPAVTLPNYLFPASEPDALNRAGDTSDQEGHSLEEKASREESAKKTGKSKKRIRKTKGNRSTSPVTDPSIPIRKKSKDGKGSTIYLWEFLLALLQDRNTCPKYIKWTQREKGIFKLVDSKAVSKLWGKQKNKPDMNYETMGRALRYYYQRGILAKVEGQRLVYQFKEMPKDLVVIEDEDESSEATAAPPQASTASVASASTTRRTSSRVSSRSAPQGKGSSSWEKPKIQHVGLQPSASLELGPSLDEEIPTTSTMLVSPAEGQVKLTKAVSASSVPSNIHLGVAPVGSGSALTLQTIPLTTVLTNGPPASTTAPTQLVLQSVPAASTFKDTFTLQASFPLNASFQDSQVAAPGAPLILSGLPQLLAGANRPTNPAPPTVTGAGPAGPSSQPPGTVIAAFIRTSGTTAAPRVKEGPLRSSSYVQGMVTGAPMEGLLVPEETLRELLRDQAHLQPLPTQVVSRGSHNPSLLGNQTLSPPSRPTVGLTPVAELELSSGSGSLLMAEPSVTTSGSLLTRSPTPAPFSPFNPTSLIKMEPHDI
# Chain of ETV1 (P50549 whole entry): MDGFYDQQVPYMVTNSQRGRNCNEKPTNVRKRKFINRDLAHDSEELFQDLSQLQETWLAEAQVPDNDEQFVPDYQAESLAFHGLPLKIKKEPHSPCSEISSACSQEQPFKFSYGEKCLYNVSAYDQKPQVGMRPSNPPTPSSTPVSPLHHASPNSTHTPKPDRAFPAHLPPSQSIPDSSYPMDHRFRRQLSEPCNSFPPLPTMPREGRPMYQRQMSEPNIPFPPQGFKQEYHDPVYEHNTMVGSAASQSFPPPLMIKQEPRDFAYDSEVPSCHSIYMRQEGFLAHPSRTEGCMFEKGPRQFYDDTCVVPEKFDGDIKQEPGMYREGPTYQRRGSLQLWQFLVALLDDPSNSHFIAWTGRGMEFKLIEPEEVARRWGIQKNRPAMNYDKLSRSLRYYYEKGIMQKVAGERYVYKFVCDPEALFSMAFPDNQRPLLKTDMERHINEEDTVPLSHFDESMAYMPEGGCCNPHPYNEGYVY
sequence,measurement,setting,value
AAGATA,binding signal,[1],"1.08 fold enrichment (6-mer frequency, TF over GST control)"
same,binding signal,[2],"1.14 fold enrichment (6-mer frequency, TF over GST control)"
same,binding signal,[3],"1.33 fold enrichment (6-mer frequency, TF over GST control)"
same,binding signal,[4],"1.06 fold enrichment (6-mer frequency, TF over GST control)"
same,binding signal,[5],"1.16 fold enrichment (6-mer frequency, TF over GST control)"
same,binding signal,[6],"1.12 fold enrichment (6-mer frequency, TF over GST control)"
same,binding signal,[7],"1.16 fold enrichment (6-mer frequency, TF over GST control)"
same,binding signal,[8],"1.03 fold enrichment (6-mer frequency, TF over GST control)"
same,binding signal,[9],"1.53 fold enrichment (6-mer frequency, TF over GST control)"
same,binding signal,[10],"1.2 fold enrichment (6-mer frequency, TF over GST control)"
same,binding signal,[11],"1.17 fold enrichment (6-mer frequency, TF over GST control)"
same,binding signal,[12],"1.09 fold enrichment (6-mer frequency, TF over GST control)"
same,binding signal,[13],"1.1 fold enrichment (6-mer frequency, TF over GST control)"
same,binding signal,[14],"1.1 fold enrichment (6-mer frequency, TF over GST control)"
same,binding signal,[15],"1.1 fold enrichment (6-mer frequency, TF over GST control)"
same,binding signal,[16],"1.07 fold enrichment (6-mer frequency, TF over GST control)"
same,binding signal,[17],"1.11 fold enrichment (6-mer frequency, TF over GST control)"
same,binding signal,[18],"1.14 fold enrichment (6-mer frequency, TF over GST control)"
